Reference: article PMC7862700, “An all-to-all approach to the identification of sequence-specific readers for epigenetic DNA modifications on cytosine”

How the values were obtained:
Assay in all cases: DAPPL (digital affinity profiling via proximity ligation, sequencing); 10 mM Tris-HCl pH 7.5, 50 mM NaCl, 1 mM DTT, 4% glycerol, room temperature, 30 min; GST-TFs on glutathione beads, 16-mer random dsDNA library, 0.1% formaldehyde crosslink after washing; high values mean tight binding
Conditions in all cases: protein: recombinant; tags: N-terminal GST; dsDNA, one strand shown
ERF = biological target: T1, ERF (Homo sapiens, UniProt P50548 1-548)
T1 sequence: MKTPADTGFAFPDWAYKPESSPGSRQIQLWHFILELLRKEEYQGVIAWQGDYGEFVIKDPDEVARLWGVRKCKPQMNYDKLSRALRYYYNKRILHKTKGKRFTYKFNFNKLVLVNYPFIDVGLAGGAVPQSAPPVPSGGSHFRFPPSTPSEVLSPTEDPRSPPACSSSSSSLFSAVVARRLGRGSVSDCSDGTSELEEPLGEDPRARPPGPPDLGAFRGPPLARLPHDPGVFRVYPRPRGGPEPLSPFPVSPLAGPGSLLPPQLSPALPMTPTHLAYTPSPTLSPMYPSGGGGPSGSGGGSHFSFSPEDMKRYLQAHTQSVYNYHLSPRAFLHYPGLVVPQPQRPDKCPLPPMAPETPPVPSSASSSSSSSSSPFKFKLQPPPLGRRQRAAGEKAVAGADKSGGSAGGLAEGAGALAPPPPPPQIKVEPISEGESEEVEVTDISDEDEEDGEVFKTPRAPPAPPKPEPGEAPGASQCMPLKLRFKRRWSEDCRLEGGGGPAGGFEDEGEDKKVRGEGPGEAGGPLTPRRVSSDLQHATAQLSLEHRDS
Method in brief: (§1)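 GST fusions of human transcription factors were expressed in yeast and captured with glutathione beads. Once given DNA barcodes and pooled alongside a tag-only sample, they were incubated for 30 min at room temperature with 200 nmole of a random double-stranded 16-mer DNA library in Tris/NaCl/DTT/glycerol buffer, then washed, crosslinked (0.1% formaldehyde), proximity-ligated, PCR-amplified and sequenced on an Illumina NextSeq500. The binding signal of each hexamer is its read frequency for a factor divided by its frequency for the tag-only sample.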

ETV3L = biological target: T2, ETV3L (Homo sapiens, UniProt Q6ZN32 1-361)
T2 sequence: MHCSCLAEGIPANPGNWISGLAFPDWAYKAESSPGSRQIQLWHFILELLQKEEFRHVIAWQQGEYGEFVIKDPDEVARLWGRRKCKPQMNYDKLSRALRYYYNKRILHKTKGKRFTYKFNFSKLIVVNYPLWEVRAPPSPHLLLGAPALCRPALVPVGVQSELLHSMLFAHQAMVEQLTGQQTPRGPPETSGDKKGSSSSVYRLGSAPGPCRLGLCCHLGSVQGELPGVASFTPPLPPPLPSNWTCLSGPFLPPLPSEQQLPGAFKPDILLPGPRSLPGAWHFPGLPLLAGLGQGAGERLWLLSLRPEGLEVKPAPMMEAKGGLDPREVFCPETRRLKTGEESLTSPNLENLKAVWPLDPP
Method in brief: as §1

ETS2 = biological target: T3, ETS2 (Homo sapiens, UniProt P15036 1-469)
T3 sequence: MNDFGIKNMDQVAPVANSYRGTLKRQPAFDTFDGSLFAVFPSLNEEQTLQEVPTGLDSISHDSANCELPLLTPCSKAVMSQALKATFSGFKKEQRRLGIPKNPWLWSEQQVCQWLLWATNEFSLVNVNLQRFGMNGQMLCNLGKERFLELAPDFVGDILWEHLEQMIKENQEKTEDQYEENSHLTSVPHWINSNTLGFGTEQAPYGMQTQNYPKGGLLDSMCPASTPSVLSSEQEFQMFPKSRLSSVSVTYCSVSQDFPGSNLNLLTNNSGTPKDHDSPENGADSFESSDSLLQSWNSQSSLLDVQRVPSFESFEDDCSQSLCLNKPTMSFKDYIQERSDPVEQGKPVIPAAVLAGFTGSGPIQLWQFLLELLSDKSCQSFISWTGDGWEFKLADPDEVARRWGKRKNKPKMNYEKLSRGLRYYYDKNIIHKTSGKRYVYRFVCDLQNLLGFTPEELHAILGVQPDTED
Method in brief: as §1

SPDEF = biological target: T4, SPDEF (Homo sapiens, UniProt O95238 1-335)
T4 sequence: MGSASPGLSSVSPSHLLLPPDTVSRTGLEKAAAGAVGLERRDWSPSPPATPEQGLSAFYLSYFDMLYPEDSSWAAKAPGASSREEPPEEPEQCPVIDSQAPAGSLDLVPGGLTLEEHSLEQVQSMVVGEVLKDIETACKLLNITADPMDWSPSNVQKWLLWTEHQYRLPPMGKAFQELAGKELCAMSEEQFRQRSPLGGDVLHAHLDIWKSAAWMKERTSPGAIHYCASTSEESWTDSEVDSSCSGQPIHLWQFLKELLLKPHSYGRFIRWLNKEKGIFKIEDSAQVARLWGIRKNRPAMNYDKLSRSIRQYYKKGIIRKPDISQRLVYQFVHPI
Method in brief: as §1

ETV7 = biological target: T5, ETV7 (Homo sapiens, UniProt Q9Y603 1-341)
T5 sequence: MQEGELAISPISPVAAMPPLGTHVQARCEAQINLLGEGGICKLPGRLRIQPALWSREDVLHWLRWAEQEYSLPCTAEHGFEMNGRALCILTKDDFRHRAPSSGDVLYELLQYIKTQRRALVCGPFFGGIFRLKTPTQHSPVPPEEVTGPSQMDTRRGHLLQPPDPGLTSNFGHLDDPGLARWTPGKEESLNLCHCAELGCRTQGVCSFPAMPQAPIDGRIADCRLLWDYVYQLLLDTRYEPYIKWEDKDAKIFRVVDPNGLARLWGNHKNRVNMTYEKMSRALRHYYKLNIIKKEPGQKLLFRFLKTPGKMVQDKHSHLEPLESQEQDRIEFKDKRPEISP
Method in brief: as §1

ELF5 = biological target: T6, ELF5 (Homo sapiens, UniProt Q9UKW6-2 1-255)
T6 sequence: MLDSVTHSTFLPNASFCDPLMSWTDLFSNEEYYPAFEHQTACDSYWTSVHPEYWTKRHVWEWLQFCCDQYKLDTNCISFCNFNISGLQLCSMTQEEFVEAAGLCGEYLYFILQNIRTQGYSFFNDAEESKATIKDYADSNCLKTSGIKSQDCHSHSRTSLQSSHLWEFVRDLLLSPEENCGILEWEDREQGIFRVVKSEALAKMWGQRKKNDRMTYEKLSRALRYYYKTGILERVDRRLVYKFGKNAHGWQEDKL
Method in brief: as §1

ETV3 = biological target: T7, ETV3 (Homo sapiens, UniProt P41162-2 1-143)
T7 sequence: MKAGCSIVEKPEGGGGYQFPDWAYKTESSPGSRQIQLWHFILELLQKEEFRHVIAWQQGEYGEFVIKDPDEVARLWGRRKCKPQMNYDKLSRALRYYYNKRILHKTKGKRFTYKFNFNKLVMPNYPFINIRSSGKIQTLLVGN
Method in brief: as §1

ETV6 = ETV6 (Homo sapiens, UniProt P41212 1-452)
Method in brief: as §1

Chain of ETV6 (P41212 whole entry): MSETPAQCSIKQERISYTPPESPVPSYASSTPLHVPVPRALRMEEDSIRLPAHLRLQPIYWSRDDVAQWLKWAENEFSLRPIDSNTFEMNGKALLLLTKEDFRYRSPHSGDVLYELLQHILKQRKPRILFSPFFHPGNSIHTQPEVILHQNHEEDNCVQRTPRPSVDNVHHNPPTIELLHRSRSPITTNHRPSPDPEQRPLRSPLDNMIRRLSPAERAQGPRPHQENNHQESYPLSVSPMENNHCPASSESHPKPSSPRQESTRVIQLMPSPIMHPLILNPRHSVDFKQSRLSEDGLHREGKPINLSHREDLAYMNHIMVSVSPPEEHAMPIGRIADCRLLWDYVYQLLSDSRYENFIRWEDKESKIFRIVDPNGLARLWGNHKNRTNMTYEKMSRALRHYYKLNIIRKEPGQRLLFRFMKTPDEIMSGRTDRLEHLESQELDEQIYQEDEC

Sequence	binding signal (ERF)	binding signal (ETV3L)	binding signal (ETS2)	binding signal (SPDEF)	binding signal (ETV7)	binding signal (ELF5)	binding signal (ETV3)	binding signal (ETV6)
TGCGCT	1.33 fold enrichment (6-mer frequency, TF over GST control)	1.21 fold enrichment (6-mer frequency, TF over GST control)	1.43 fold enrichment (6-mer frequency, TF over GST control)	1.19 fold enrichment (6-mer frequency, TF over GST control)	1.17 fold enrichment (6-mer frequency, TF over GST control)	1.15 fold enrichment (6-mer frequency, TF over GST control)	1.24 fold enrichment (6-mer frequency, TF over GST control)	1.24 fold enrichment (6-mer frequency, TF over GST control)
TCGTTT	1.07 fold enrichment (6-mer frequency, TF over GST control)	1.15 fold enrichment (6-mer frequency, TF over GST control)	1.28 fold enrichment (6-mer frequency, TF over GST control)	1.12 fold enrichment (6-mer frequency, TF over GST control)	1.31 fold enrichment (6-mer frequency, TF over GST control)	1.27 fold enrichment (6-mer frequency, TF over GST control)	1.25 fold enrichment (6-mer frequency, TF over GST control)	1.15 fold enrichment (6-mer frequency, TF over GST control)
ATATCA	1.19 fold enrichment (6-mer frequency, TF over GST control)	1.1 fold enrichment (6-mer frequency, TF over GST control)	1.2 fold enrichment (6-mer frequency, TF over GST control)	1.2 fold enrichment (6-mer frequency, TF over GST control)	1.13 fold enrichment (6-mer frequency, TF over GST control)	1.11 fold enrichment (6-mer frequency, TF over GST control)	1.23 fold enrichment (6-mer frequency, TF over GST control)	1.18 fold enrichment (6-mer frequency, TF over GST control)
ATATGC	1.15 fold enrichment (6-mer frequency, TF over GST control)	1.11 fold enrichment (6-mer frequency, TF over GST control)	1.19 fold enrichment (6-mer frequency, TF over GST control)	1.14 fold enrichment (6-mer frequency, TF over GST control)	1.11 fold enrichment (6-mer frequency, TF over GST control)	1.12 fold enrichment (6-mer frequency, TF over GST control)	1.16 fold enrichment (6-mer frequency, TF over GST control)	1.12 fold enrichment (6-mer frequency, TF over GST control)
CTTTTG	1.62 fold enrichment (6-mer frequency, TF over GST control)	1.31 fold enrichment (6-mer frequency, TF over GST control)	1.45 fold enrichment (6-mer frequency, TF over GST control)	1.46 fold enrichment (6-mer frequency, TF over GST control)	1.44 fold enrichment (6-mer frequency, TF over GST control)	1.28 fold enrichment (6-mer frequency, TF over GST control)	1.24 fold enrichment (6-mer frequency, TF over GST control)	1.46 fold enrichment (6-mer frequency, TF over GST control)
ATCAAC	1.15 fold enrichment (6-mer frequency, TF over GST control)	1.23 fold enrichment (6-mer frequency, TF over GST control)	1.18 fold enrichment (6-mer frequency, TF over GST control)	1.06 fold enrichment (6-mer frequency, TF over GST control)	1.02 fold enrichment (6-mer frequency, TF over GST control)	1.02 fold enrichment (6-mer frequency, TF over GST control)	1.12 fold enrichment (6-mer frequency, TF over GST control)	1.1 fold enrichment (6-mer frequency, TF over GST control)
AAATAC	1.48 fold enrichment (6-mer frequency, TF over GST control)	1.35 fold enrichment (6-mer frequency, TF over GST control)	1.39 fold enrichment (6-mer frequency, TF over GST control)	1.41 fold enrichment (6-mer frequency, TF over GST control)	1.5 fold enrichment (6-mer frequency, TF over GST control)	1.52 fold enrichment (6-mer frequency, TF over GST control)	1.39 fold enrichment (6-mer frequency, TF over GST control)	1.49 fold enrichment (6-mer frequency, TF over GST control)
CTTCTC	1.33 fold enrichment (6-mer frequency, TF over GST control)	1.39 fold enrichment (6-mer frequency, TF over GST control)	1.32 fold enrichment (6-mer frequency, TF over GST control)	1.33 fold enrichment (6-mer frequency, TF over GST control)	1.32 fold enrichment (6-mer frequency, TF over GST control)	1.52 fold enrichment (6-mer frequency, TF over GST control)	1.31 fold enrichment (6-mer frequency, TF over GST control)	1.37 fold enrichment (6-mer frequency, TF over GST control)
ACTCCG	1.37 fold enrichment (6-mer frequency, TF over GST control)	1.52 fold enrichment (6-mer frequency, TF over GST control)	1.46 fold enrichment (6-mer frequency, TF over GST control)	1.59 fold enrichment (6-mer frequency, TF over GST control)	1.4 fold enrichment (6-mer frequency, TF over GST control)	1.32 fold enrichment (6-mer frequency, TF over GST control)	1.51 fold enrichment (6-mer frequency, TF over GST control)	1.47 fold enrichment (6-mer frequency, TF over GST control)
CTTTTC	1.33 fold enrichment (6-mer frequency, TF over GST control)	1.48 fold enrichment (6-mer frequency, TF over GST control)	1.33 fold enrichment (6-mer frequency, TF over GST control)	1.49 fold enrichment (6-mer frequency, TF over GST control)	1.49 fold enrichment (6-mer frequency, TF over GST control)	1.58 fold enrichment (6-mer frequency, TF over GST control)	1.69 fold enrichment (6-mer frequency, TF over GST control)	1.57 fold enrichment (6-mer frequency, TF over GST control)
TGACTT	1.45 fold enrichment (6-mer frequency, TF over GST control)	1.4 fold enrichment (6-mer frequency, TF over GST control)	1.53 fold enrichment (6-mer frequency, TF over GST control)	1.24 fold enrichment (6-mer frequency, TF over GST control)	1.48 fold enrichment (6-mer frequency, TF over GST control)	1.56 fold enrichment (6-mer frequency, TF over GST control)	1.46 fold enrichment (6-mer frequency, TF over GST control)	1.39 fold enrichment (6-mer frequency, TF over GST control)
TCAACC	1.3 fold enrichment (6-mer frequency, TF over GST control)	1.24 fold enrichment (6-mer frequency, TF over GST control)	1.22 fold enrichment (6-mer frequency, TF over GST control)	1.2 fold enrichment (6-mer frequency, TF over GST control)	1.07 fold enrichment (6-mer frequency, TF over GST control)	1.07 fold enrichment (6-mer frequency, TF over GST control)	1.16 fold enrichment (6-mer frequency, TF over GST control)	1.22 fold enrichment (6-mer frequency, TF over GST control)
AATGGT	1.38 fold enrichment (6-mer frequency, TF over GST control)	1.33 fold enrichment (6-mer frequency, TF over GST control)	1.33 fold enrichment (6-mer frequency, TF over GST control)	1.27 fold enrichment (6-mer frequency, TF over GST control)	1.41 fold enrichment (6-mer frequency, TF over GST control)	1.43 fold enrichment (6-mer frequency, TF over GST control)	1.4 fold enrichment (6-mer frequency, TF over GST control)	1.39 fold enrichment (6-mer frequency, TF over GST control)
CTTCAT	1.35 fold enrichment (6-mer frequency, TF over GST control)	1.52 fold enrichment (6-mer frequency, TF over GST control)	1.43 fold enrichment (6-mer frequency, TF over GST control)	1.43 fold enrichment (6-mer frequency, TF over GST control)	1.46 fold enrichment (6-mer frequency, TF over GST control)	1.44 fold enrichment (6-mer frequency, TF over GST control)	1.46 fold enrichment (6-mer frequency, TF over GST control)	1.33 fold enrichment (6-mer frequency, TF over GST control)
ACAATA	1.21 fold enrichment (6-mer frequency, TF over GST control)	1.14 fold enrichment (6-mer frequency, TF over GST control)	1.15 fold enrichment (6-mer frequency, TF over GST control)	1.15 fold enrichment (6-mer frequency, TF over GST control)	1.07 fold enrichment (6-mer frequency, TF over GST control)	1.09 fold enrichment (6-mer frequency, TF over GST control)	1.21 fold enrichment (6-mer frequency, TF over GST control)	1.18 fold enrichment (6-mer frequency, TF over GST control)
